Sampled rows, rich in hits. Any-hit rate of the full collection: about 4.3%.
HSF1 activator: HSF-1 activators, primary screen, NIH3T3-HGL cells, MG132 stress, luminescence, single point. NIH3T3-HGL HSF-1 luciferase reporter, 8 h; 100% = twice DMSO control signal. activation, % at 9 µM. hit rate 1.7% among 300,000;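 active = mean replicate activation of at least 50% with a set share of replicates each reaching 50%; inconclusive = only one of those two conditions met; inactive = mean below 50% and too few replicates reaching it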
HSF1 inh: HSF1 inhibitors in luciferase reporter cells, primary screen, cell-based, NIH3T3, luminescence; NIH3T3-HGL HSE-luciferase, MG132-induced, luminescence 8 h; hits give low values; activity change, negative = inhibition, % at 7.5 µM (by protocol); hit rate 0.77% among 300,000;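 active = more than half of replicate wells show activity change below -50%, luminescence cut by over half; inconclusive = some wells, but at most half, below -50%; inactive = no replicate well below -50%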;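 also: luciferase reports HSF-1 transcriptional activity via heat shock element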
esBAF inh: Bmi1 luciferase reporter increase in mESCs, primary screen, esBAF inhibitor project, mouse ES cells, Bmi1 luciferase knock-in, single point; 24 h; 100% = twice the neutral-well signal; reporter increase, % at 12.5 µM; hit rate 2% among 350,000; AID 602393, 2012; in the data active = activation above about 40%; inconclusive = no clear call, values can overlap the other calls;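 also: a rise in the Bmi1 reporter signal indicates esBAF inhibition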
SMARCA2 act: SMARCA2 (BRM) function activators, primary screen, cell-based, luminescence, high throughput. AID 652017, 2013. hit rate 1% among 370,000. activation, % at 9.1 µM. MG213 cells, MMTV-luciferase reporter, dexamethasone, overnight; in the data active = activation above about 7.8%
MITF TRPM1 HTS: activators of MITF-driven TRPM1 promoter reporter, primary screen, cell-based, SK-MEL-5, luciferase, single point; activation, % at 12.5 µM; hit rate 0.75% among 300,000; SK-MEL-5 TRPM1-promoter luciferase, 24 h; % of positive control, neutral wells = 0;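 active = mean activation of at least 80% with every replicate also reaching 80%; inconclusive = mean reaches 80% but some replicate falls short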
Wnt act: Wnt/beta-catenin pathway activators, primary screen, cell-based, plate reader, single point; hit rate 1.2% among 300,000; activation, % at 9.35 µM; Wnt/beta-catenin reporter cell assay, activator; AID 743398, 2014; in the data active = activation above about 30%, passing the limit was not always enough; inconclusive = no clear call, values can overlap the other calls
Numbers stand for hits; - = inactive; ? = inconclusive; . = no result given.

SMILES | HSF1 activator | HSF1 inh | esBAF inh | SMARCA2 act | MITF TRPM1 HTS | Wnt act
N#Cc1nc(-c2ccco2)oc1N1CCN(Cc2ccccc2)CC1 | - | -80 | - | - | - | -
Cc1ccc(-n2ncc(Cl)c2C(=O)NCc2ccccc2)cc1 | - | - | ? | - | - | -
O=C(CCNS(=O)(=O)c1ccc2[nH]c(=O)oc2c1)Nc1cccc(Br)c1 | - | - | - | 7.8 | - | -
COc1ccccc1OCCC(=O)Nc1ccc2c(c1)OCO2 | . | . | - | - | - | -
Cc1noc(C)c1S(=O)(=O)N(C)C[C@@H]1Oc2ccc(NS(=O)(=O)c3cccs3)cc2C(=O)N([C@H](C)CO)C[C@@H]1C | . | . | - | . | . | .
C[C@@H]1CN([C@H](C)CO)C(=O)c2cc(NC(=O)Nc3ccc4c(c3)OCO4)ccc2O[C@@H](C)CCCCO[C@@H]1CN(C)S(=O)(=O)c1cn(C)cn1 | . | . | 68.2 | . | . | .
COC(=O)c1ccccc1Sc1ncnc2onc(C)c12 | 86 | - | . | - | - | -
COc1ccc(C)c2sc(N(CCN(C)C)C(=O)/C=C/c3cccs3)nc12 | - | - | - | - | - | -
O=C(/C=C/c1cccs1)Nc1cccnc1 | - | - | . | - | 91.9 | -
COc1cccc(-c2c(C(=O)N/N=C/c3ccc(C)s3)nnn2-c2nonc2N)c1 | - | -87.4 | - | - | - | -
C/C=C/c1ccc([C@H]2[C@@H](CO)N(C(=O)CC)[C@H]2CN(C)S(C)(=O)=O)cc1 | . | . | - | . | . | .
O=C(CCCC(=O)c1ccc(F)cc1)c1ccc(F)cc1 | 81.4 | - | 54.7 | - | 131.1 | 37.3
CO[C@H]1CN(C)C(=O)c2cc(NC(C)=O)ccc2OC[C@@H](C)N(CC2CC2)C[C@@H]1C | . | . | - | . | . | .
OC(c1cccc(Cl)c1)c1ncc(-c2ccc3ccccc3c2)[nH]1 (stereo not given) | . | . | - | - | . | -
CCC(=O)N1[C@H](CO)[C@H](c2ccccc2)[C@H]1CN(CC)C(=O)c1ccc(F)cc1 | . | . | - | . | . | .
CC(C)NC(=O)N(C)C[C@H]1Oc2c(cccc2N(C)C)C(=O)N([C@@H](C)CO)C[C@H]1C | . | . | - | . | . | .
O=C(Nc1cccc(Cl)c1)c1ccc(S(=O)(=O)NCC2CCCO2)cc1 (stereo not given) | - | -88.5 | - | - | - | -
C[C@H](NC(=O)C[C@@H]1C[C@H]2c3cc(NS(=O)(=O)c4ccc(F)cc4)ccc3O[C@H]2[C@H](CO)O1)c1ccccc1 | . | . | - | . | . | .
O=C([C@@H]1[C@@H](CO)[C@@H]2Cn3c(cccc3=O)[C@@H]2N1Cc1ccccc1Cl)N1CCOCC1 | . | . | - | . | . | .
CCCCCC[n+]1c(-c2ccccc2)csc1Nc1ccccc1 | 63 | - | . | - | - | -
CC(C)C1N=C(c2ccc3c(c2)OCO3)CC(c2ccccc2O)N1 (stereo not given) | 75 | - | 47 | - | - | .
Cc1cc(Cl)ccc1OCC(=O)N/N=C1\CCCc2ccccc21 | - | - | - | - | - | .
COc1ccc(C(=Cc2ccccc2)C(=O)O)cc1 | . | . | - | - | - | -
O=C(Nc1ncc([N+](=O)[O-])s1)c1ccccc1Br | - | - | - | - | - | -
Cc1ccc[n+](CC(=O)Nc2ccc([N+](=O)[O-])cc2Cl)c1 | 67 | - | . | - | - | .
SMILES | HSF1 activator | HSF1 inh | esBAF inh | SMARCA2 act | MITF TRPM1 HTS | Wnt act
CNC(=O)c1ccc(NC(=O)c2ccc3c(=O)n4c(nc3c2)CCC4)cc1 | . | . | - | - | - | -
N=c1c(S(=O)(=O)c2ccc(Br)cc2)cc2c(=O)n3ccccc3nc2n1C1CCCC1 | 54.7 | - | - | - | - | -
Cc1cc(C)c(S(=O)(=O)c2ccccc2C(=O)O)c(C)c1 | 54 | - | . | - | - | -
C[C@@H]1CN([C@@H](C)CO)C(=O)c2cc(NC(=O)Nc3ccccc3)ccc2O[C@H]1CN(C)Cc1ccc(Cl)c(Cl)c1 | . | . | - | . | . | .
Oc1[nH]c(=S)sc1C=C1N=c2ccccc2=N1 | - | - | - | - | . | 42
N#CC1=C(N)Oc2c(O)cc3ccccc3c2C1c1ccsc1 (stereo not given) | 71 | - | . | - | - | -
Cc1cccc(N2CCN(S(=O)(=O)c3c(C)[nH]c(C)c3C(=O)N3CCCC3)CC2C)c1 (stereo not given) | 55 | - | - | - | - | -
c1ccc(-c2onc3cc4c(cc23)OCCO4)cc1 | - | - | 68 | - | 106 | .
CCCNC(=O)Nc1ccc2c(c1)C(=O)N(C)C[C@H](OC)[C@@H](C)CN(Cc1ccncc1)[C@H](C)CO2 | . | . | - | . | . | .
CCCNC(=O)[C@H]1[C@H](CO)[C@H]2Cn3c(cccc3=O)[C@@H]1N2C(=O)Nc1cc(F)ccc1F | . | . | - | . | . | .
C[C@@H]1CCCCO[C@@H](CN(C)CC2CCCCC2)[C@H](C)CN([C@H](C)CO)C(=O)c2cc(NS(=O)(=O)c3cn(C)cn3)ccc2O1 | . | . | - | . | . | .
Cc1ccsc1C(=O)OCc1nnc(-c2ccccc2)o1 | . | . | 63 | - | 96 | -
Cn1cccc1C(=O)NCCc1ccc(Cl)cc1 | - | - | 57 | - | 114 | -
O=c1cc(-c2ccccc2)oc2ccc3ccccc3c12 | . | . | - | - | . | -
COc1cc(/C=C2/CCc3ccccc3C2=O)cc(OC)c1OC | 73 | - | - | - | - | .
CCNC(=O)[C@H]1[C@H](CO)[C@H]2Cn3c(ccc(-c4ccccc4)c3=O)[C@H]2N1CC1CC1 | . | . | - | . | . | .
O=C(/C(=C\c1ccccc1)c1nc2ccccc2[nH]1)c1ccc(Cl)cc1 | - | - | . | - | - | .
O=C(Nc1ccc2ccccc2c1)c1cc(F)c(F)cc1Cl | 59 | - | 78 | - | . | -
C[C@H]1CN([C@@H](C)CO)C(=O)c2cc(/C=C/c3ccccc3)cnc2O[C@@H]1CN(C)Cc1cncnc1 | . | . | - | . | . | .
C(=Nc1cccc2c(N=Cc3ccco3)cccc12)c1ccco1 | - | - | . | . | - | .
NC(=O)c1cc(Cc2ccccc2)sc1NC(=O)c1ccco1 | 134 | - | 85 | - | 118 | -
O=c1c2cc([N+](=O)[O-])ccc2sn1-c1ccccc1 | . | . | - | - | . | -
COc1ccc(C=C(c2nc3ccccc3s2)c2nc3ccccc3s2)cc1O | 132 | - | . | - | - | .
CO[C@H]1CN(C)C(=O)c2cc(NC(=O)c3cccc(F)c3)ccc2OC[C@@H](C)N(C)C[C@@H]1C | . | . | - | . | . | .
CC(=O)Nc1ccc(Oc2sc(C(=O)c3ccccc3)c(N)c2C#N)cc1 | 87 | - | - | - | . | .
N#CCOc1ccccc1CNC[C@H]1O[C@@H](n2cnc(C(N)=O)n2)[C@H](O)[C@@H]1O | . | . | - | - | - | -
C[C@@H]1CN([C@H](C)CO)C(=O)c2cc(NC(=O)c3ccncc3)ccc2O[C@@H](C)CCCCO[C@@H]1CN(C)C(=O)c1ccccc1 | . | . | - | . | . | .
CCCN(C)C[C@H]1OCCCC[C@H](C)Oc2ccc(NS(=O)(=O)c3ccccc3)cc2C(=O)N([C@H](C)CO)C[C@H]1C | . | . | - | . | . | .
